# High-throughput results (PubChem BioAssay)
# HSP90 refold inh = blocks HSP90-mediated luciferase refolding in reticulocyte lysate | hit rate 0.91% among 290,000 | Rabbit reticulocyte lysate, luciferase refolding luminescence, 3 h | AID 1789 | inhibition, % at 5.6 µM;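 active = inhibition above the screen-wide mean plus 3 SD, computed separately per campaign, cut at about 16% in these data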;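 also: 0% = DMSO wells and 100% = 60 µM geldanamycin wells; inhibitors lower the luminescence because luciferase stays unfolded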
# SENP8 block-1 = inhibitors of human SENP8 protease | hit rate 1.2% among 330,000 | inhibition, % at 10 µM | Q96LD8 | purified SENP8, Z-RLRGG-aminoluciferin cleavage, luminescence; in the data active = inhibition above about 50%
# SENP8 block-2 = blocks human SENP8 cleavage of Nedd8 substrate. Q96LD8. recombinant SENP8, Nedd8 substrate fluorescence. inhibition, % at 20 µM. hit rate 0.64% among 360,000; in the data active = inhibition mostly above about 40%, no sharp cut-off; inactive = mostly below about 27%
# SENP7 block = SENP7 protease inhibition. AID 434973. inhibition, % at 5 µM. recombinant SENP7, Z-RLRGG-aminoluciferin luminescence, 40 min. hit rate 1.5% among 330,000. Q9BQF6;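 active = inhibition above about 50% at the single test dose, limit read from the data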;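 also: plate controls were DMSO with enzyme for no effect and no enzyme buffer wells for full effect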
# SENP6 inh = inhibitors of human SENP6 protease. hit rate 1.8% among 330,000. inhibition, % at 10 µM. Recombinant SENP6 catalytic domain, aminoluciferin luminescence;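 active = inhibition above about 50% at the single tested dose, limit read from the data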;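 also: plate controls were DMSO wells with enzyme for no effect and DMSO wells lacking enzyme for full effect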
# Target sequence (Q9GZR1 628-1112 limits assumed): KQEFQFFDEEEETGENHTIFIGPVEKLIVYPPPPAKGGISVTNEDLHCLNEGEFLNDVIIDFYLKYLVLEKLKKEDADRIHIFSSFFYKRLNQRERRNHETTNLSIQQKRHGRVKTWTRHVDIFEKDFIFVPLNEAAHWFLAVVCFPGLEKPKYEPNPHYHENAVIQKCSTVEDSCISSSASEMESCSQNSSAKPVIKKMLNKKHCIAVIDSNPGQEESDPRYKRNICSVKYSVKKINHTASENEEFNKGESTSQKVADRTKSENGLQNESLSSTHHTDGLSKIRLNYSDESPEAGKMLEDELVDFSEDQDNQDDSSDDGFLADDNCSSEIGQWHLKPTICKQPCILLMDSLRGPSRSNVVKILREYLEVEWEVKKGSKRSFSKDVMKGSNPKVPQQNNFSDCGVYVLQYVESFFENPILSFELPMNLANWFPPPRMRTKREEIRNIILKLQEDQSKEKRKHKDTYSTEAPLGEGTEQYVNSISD
# HSP90 confirm = HSP90 inhibition, confirmation assay; shares compounds with HSP90 refold inh; rabbit reticulocyte lysate, luciferase refolding luminescence, 3 h; inhibition, % at 5.9 µM; hit rate 64% among 2,300; AID 1846; in the data active = inhibition above about 18%;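 also: 0% = vehicle wells and 100% = reference inhibitor wells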
# FLuc counter = firefly luciferase inhibition, HSP90 counter-screen; shares compounds with HSP90 refold inh; purified native firefly luciferase, luminescence; inhibition, % at 5.9 µM; hit rate 48% among 2,300; AID 1847;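 active = inhibition above the mean inhibition of all tested sample wells plus 3 SD, cut at about 10% in these data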;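 also: 0% = DMSO with luciferase and 100% = wells lacking luciferase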
# Starred values were filed as active, the others as inactive; . = no result shown. Rows were chosen to be rich in hits. Some 2.7% of all compounds tested hit in one or more screens of this group.
SMILES,HSP90 refold inh,SENP8 block-1,SENP8 block-2,SENP7 block,SENP6 inh,HSP90 confirm,FLuc counter
Cc1cccc(NC(=O)CSc2nnc(Cn3nnc(-c4ccccc4)n3)n2-c2ccccc2)c1,21*,0,2,-2,-3,5,-10
C[C@@H]1CCCCO[C@@H](CN(C)CC2CCCCC2)[C@@H](C)CN([C@H](C)CO)C(=O)c2cc(NS(=O)(=O)c3ccc(Cl)cc3)ccc2O1,.,.,7,.,.,.,.
CC(=O)c1ccc(-c2nc3ccccc3n2C)o1,0,18,-402,31,49,.,.
CC(=O)c1c(C)[nH]c(C(=O)Nc2nc(C)cs2)c1C,51*,3,-84,20,7,77*,66*
COc1cccc2c1C(=O)c1ccc3ccccc3c1C2=O,26*,22,-94,20,23,-1,-24
Cc1ccc(NCc2nnc3n2CCCCC3)cc1,-1,-10,-8,-7,-7,.,.
COc1ccc(Cl)cc1NC(=O)NNC(=O)c1ccccn1,-5,1,1,-6,1,.,.
O=C(COc1ccc(CO)cc1Cl)Nc1ccc(F)cc1,37*,-11,26,13,-40,39*,36*
COc1ccc(/C(C)=N/Nc2ccc(C(=O)O)cc2)c(OC)c1,22*,1,-20,1,4,13,19*
N#C/C(=C\c1ccc(-c2ccc(Br)cc2)o1)C(=O)NCCc1c[nH]c2ccccc12,1,-1,-32,12,-8,.,.
Cc1ccc(-n2c(C)c(C)c3c(NCCN(C)C)ncnc32)cc1,0,-2,10,5,4,.,.
CC(=O)NC1C(=O)N=C(SCc2ccccc2)NC1=O (stereo not drawn),49*,-2,7,-3,4,2,-5
CC(NC(=O)CSc1nnc(-c2cccnc2)n1N)c1ccccc1 (stereo not drawn),18*,-16,18,-9,-19,0,-7
O=C(Nc1ccccc1)c1ccc(Br)o1,3,4,10,25,25,.,.
C/C(=N\Nc1ccc(Cl)c(C(=O)O)c1)c1cccc([N+](=O)[O-])c1,18*,-5,36,7,-1,2,-14
[O-]/[N+](=C\c1ccco1)c1ccc(Cl)cc1,42*,11,7,6,10,82*,-35
CCOC(=O)c1csc(NC(=O)c2ccc3c(c2)OCCO3)n1,57*,-9,-9,3,-2,84*,-12
COc1ccccc1Nc1nc(-c2sc(NC(=O)c3cccc(Cl)c3)nc2C)cs1,66*,41,.,-4,49,61*,-11
CCCNS(=O)(=O)c1cc2c3c(c1)CCN3C(=O)CC2,1,-6,0,-11,1,.,.
Cc1ccc([N+](=O)[O-])cc1N=C1C(=O)Nc2ccccc21,22*,-8,15,-7,18,-2,-11
Cc1cc(-c2csc(NC(=O)c3cc4ccccc4o3)n2)c(C)n1C,41*,2,-22,1,2,34*,-14
O=C(Nc1ncc([N+](=O)[O-])s1)c1ccc2c(c1)OCO2,76*,97*,19,102*,96*,87*,76*
COc1cc(/C=N/NS(=O)(=O)c2ccc3ccccc3c2)ccc1OCc1ccc(C(=O)O)cc1,51*,18,0,1,43,-6,-13
O=C(/C=C/c1cccc([N+](=O)[O-])c1)NCCN1C(=O)S/C(=C\c2cccnc2)C1=O,3,-5,22,1,11,.,.
CCCCCCCCc1nnc(NC(=O)c2ccco2)s1,25*,-1,8,-2,0,-3,-6
SMILES,HSP90 refold inh,SENP8 block-1,SENP8 block-2,SENP7 block,SENP6 inh,HSP90 confirm,FLuc counter
COc1ccc(OC)c(C(=O)NC(CC(N)=O)c2ccc(NCCOc3ccccc3)c([N+](=O)[O-])c2)c1 (stereo not drawn),-7,-14,-16,-11,0,.,.
O=C(CN1C(=O)/C(=C/c2ccccc2F)Sc2ccccc21)NCCCN1CCOCC1,-5,1,-14,-1,-1,.,.
O=C1C(Cl)=C(Nc2ccccc2)C(=O)c2ccccc21,1,.,-40,.,.,.,.
COc1cccc(-c2nn(C)c3sc(C(=O)N4CCN(c5ccccn5)CC4)cc23)c1,3,-7,-6,5,-28,.,.
Nc1cc(=O)[nH]c(SCC(=O)NNC(=O)Cc2ccccc2)n1,23*,1,20,-6,2,3,0
C[C@H](CO)N1C[C@H](C)[C@@H](CN(C)C(=O)Nc2ccc(C(F)(F)F)cc2)Oc2ccc(NC(=O)Nc3ccccc3)cc2C1=O,.,0,4,7,17,.,.
Cc1c(/C(O)=C2\C(=O)C(=O)N(CCN(C)C)C2c2cccs2)cnn1-c1ccccc1 (stereo not drawn),40*,10,-16,-4,-2,10,-3
CCOc1ccc(C(=O)NCC(=O)NCC(c2ccc(OC)cc2)N2CCOCC2)cc1OCC (stereo not drawn),.,3,-9,-7,-11,.,.
COc1ccc(NC(=O)c2cccnc2)cc1,23*,-3,13,7,9,-8,-9
CC(=O)Nc1ccc(OS(=O)(=O)c2ccc([N+](=O)[O-])cc2)cc1,55*,-8,16,4,2,76*,-5
Cc1ccc(S(=O)(=O)/N=C2/C=C(Sc3ncn[nH]3)C(=O)c3ccccc32)cc1,89*,.,-12,.,.,38*,45*
CCOc1ccc(NC(=O)c2ccc(OC)cc2)cc1,-5,-7,24,7,-41,.,.
COc1cc(C=NNc2ccccc2)ccc1OC(=O)c1ccccc1,.,.,4,.,.,.,.
COc1ccc(CCNC(=O)COc2ncnc3ccccc23)cc1OC,62*,-5,12,3,15,-6,-11
Cc1ccc(C(=O)Nc2cnc3ccccn3c2=O)cc1,4,-9,-200,9,3,.,.
Cc1cc(NS(=O)(=O)c2ccc(NC(=O)NC3CCCCC3)cc2)no1,2,-3,12,3,26,.,.
COC(=O)c1ccc(COc2ccc3c(c2)CCC3)o1,23*,38,28,1,20,40*,-16
COc1ccc(C(CC(=O)c2ccc(C)cc2)Sc2ccccc2N)cc1 (stereo not drawn),.,.,9,.,.,.,.
COc1cccc(CN2CCNC(=O)C2CC(=O)N(C)CCC2CCOCC2)c1 (stereo not drawn),-3,-3,-33,4,-31,.,.
C1=C(CCNCC2CC2)CCCC1,0,7,13,5,-10,.,.
O=C(Nc1ccc2c(c1)OCCO2)C1CCN(S(=O)(=O)Cc2ccccc2)CC1,-4,-18,28,-10,-38,.,.
Cc1nc(NC(=O)Nc2ccc(Cl)cc2)sc1C,3,-7,-1,-5,-21,.,.
CCOc1cc(/C=N/Nc2cccc(C(=O)O)c2)ccc1OC(=O)c1ccccc1,37*,5,-12,-1,-7,96*,32*
Cc1cc2c(nn1)CCc1c-2no[n+]1[O-],-4,-9,13,-1,-32,.,.
